{
  "source": "PubChem BioAssay (NCATS)",
  "note": "A number with no mark means an inactive call. The call rests on the fitted dose curve; in most records, active means well fitted inhibition curve with a large enough effect; inconclusive means small, poorly fitted or top-dose-only effect; inactive means flat fitted curve, though single readings scatter.",
  "data": [
    {"system": "Nanoluciferase (engineered Oplophorus gracilirostris luciferase)", "test": "Primary Nanoluciferase (NLuc) qHTS assay for identification of artifact compounds. (AID 1845222)", "details": "NLuc-conditioned medium, Nano-Glo luminescence, 5 min; series mostly up to 54.1 µM; activity, negative = inhibition: at the top concentration", "source_text": "PI: Alexander Tropsha Ph.D.\nUNC Eshelman School of Pharmacy\nUniversity of North Carolina, Chapel Hill, North Carolina\nHits from high-throughput screening (HTS) of chemical libraries are often false positives due to their interference with the assay detection technology. In response to this problem, we generated the largest publicly available library of chemical liabilities and developed a free webtool to predict HTS artifacts, both of which are described herein. More specifically, we generated, curated, and integrated HTS datasets for thiol reactivity, redox activity, and luciferase (firefly and nano) activity. Using these curated datasets, we developed and validated several Quantitative Structure-Interference Relationship (QSIR) models to predict nuisance behavior. […] These models were employed for virtual profiling of the National Center for Advancing Translational Science's (NCATS) in-house library, and 256 compounds for each assay were selected for the experimental validation of nuisance behavior. The BA for these external predictions ranged from 58 to 78% for compounds within the applicability domains of the models. […] The models developed in this study, along with aggregation models previously developed by our group (SCAM Detective) were implemented in \"Liability Predictor,\" an online tool which may be used as part of chemical library design or for triaging HTS hits. Both the models and the curated datasets are publicly available at https://liability.mml.unc.edu/.\nSEQUENCE No. (e.g., 1, 2, 3, etc.); […] (e.g., Cells, Incubation, Reagent, etc.); VALUE; DESCRIPTION.\n1; Reagent; 2 uL; Nanoluciferase media.\n2; Compounds and control; 16 nL; Kalypsis pin tool (Wako USA) equipped with a 1536-well pin head.\n4; Reagent; 2 uL; Luciferase enzyme.\n6; Detection; Luminescence, ViewLux microplate reader.\nNOTES (numbers refer to Sequence numbers above)\n1. Medium was collected from the culture flasks of NLuc-expressing S16 cells (80% confluent) prior to cell plating, filtered through a 0.22um filter, and frozen at -20C prior to use. Media was diluted (1:55) and 2 uL was dispensed into all wells of a 1536-well assay plate (solid-bottom white plate; Greiner Bio One, Monroe, NC).\n2. A Wako Pin-tool (Wako Automation, Richmond, VA) was used to transfer 16 nL of compounds (consisting of 7-plates in qHTS format, final concentration range 18.3 nM to 114 uM) or control Cilnidipine (final concentration range 623 nM to 80 uM).\n3. 15 min. incubation at room temperature protected from light.\n4. 2 uL of NLuc substrate (1:100 in Nano-Glo luciferase buffer; Nano-Glo luminescence assay, Promega, Madison, WI) was dispensed for a final assay volume of 4 uL.\n5. Plates were centrifuged (121xg, 15 seconds) and incubated for 5 minutes.\n6. Samples were read for luminescence on a ViewLux CCD imager (PerkinElmer). Data were normalized to no-enzyme (0% activity) and no-inhibitor (DMSO; 100%) controls and the resulting percent inhibition data were fitted to a 4-parameter Hill equation using NCATS in-house software.", "values": [
      {"molecule": "C=C(c1ccc(C(=O)O)cc1)c1cc2c(cc1C)C(C)(C)CCC2(C)C", "activity, negative = inhibition": "-11.7%"},
      {"molecule": "COCCCOc1ccnc(CS(=O)c2nc3ccccc3[nH]2)c1C", "note": "(centres undefined)", "activity, negative = inhibition": "-6.86%"},
      {"molecule": "N[C@@H](Cc1cc(I)c(Oc2cc(I)c(O)c(I)c2)c(I)c1)C(=O)O", "activity, negative = inhibition": "-3.06%"},
      {"molecule": "O=C(OC1C[C@H]2CC[C@@H](C1)[N+]21CCCC1)C(O)(c1ccccc1)c1ccccc1", "note": "(some centres undefined)", "activity, negative = inhibition": "1.72%"},
      {"molecule": "CCCS(=O)c1ccc2nc(NC(=O)OC)[nH]c2c1", "note": "(centres undefined)", "activity, negative = inhibition": "-9.06%"},
      {"molecule": "OC(CN1CCN(c2cccc(Cl)c2)CC1)C(c1ccccc1)c1ccccc1", "note": "(centres undefined)", "activity, negative = inhibition": "3.49%"},
      {"molecule": "Cc1ccc(NC(=O)c2ccc(CN3CCN(C)CC3)cc2)cc1Nc1nccc(-c2cccnc2)n1", "activity, negative = inhibition": "-3.12%"},
      {"molecule": "COc1cc2c(N3CCN(C(=O)Nc4ccc(OC(C)C)cc4)CC3)ncnc2cc1OCCCN1CCCCC1", "activity, negative = inhibition": "-1.51%"},
      {"molecule": "CC(C)C[C@H](NC(=O)[C@H](Cc1ccccc1)NC(=O)c1cnccn1)B(O)O", "activity, negative = inhibition": "2.16%"},
      {"molecule": "CC(C)c1nc(CN(C)C(=O)N[C@H](C(=O)N[C@@H](Cc2ccccc2)C[C@H](O)[C@H](Cc2ccccc2)NC(=O)OCc2cncs2)C(C)C)cs1", "activity, negative = inhibition": "2.8%"},
      {"molecule": "CCC(C)(Oc1ccc(C2(c3ccc(OC(C)(CC)C(=O)O)cc3)CCCCC2)cc1)C(=O)O", "note": "(centres undefined)", "activity, negative = inhibition": "-8.96%"},
      {"molecule": "CCC1=C(C)CN(C(=O)NCCc2ccc(S(=O)(=O)NC(=O)NC3CCC(C)CC3)cc2)C1=O", "note": "(centres undefined)", "activity, negative = inhibition": "-7.86%"},
      {"molecule": "Cc1cc2c(s1)Nc1ccccc1N=C2N1CCN(C)CC1", "activity, negative = inhibition": "4.7%"},
      {"molecule": "Clc1ccc(C(Cn2ccnc2)OCc2c(Cl)cccc2Cl)c(Cl)c1", "note": "(centres undefined)", "activity, negative = inhibition": "0.0117%"},
      {"molecule": "COc1cc(Nc2c(C#N)cnc3cc(OCCCN4CCN(C)CC4)c(OC)cc23)c(Cl)cc1Cl", "activity, negative = inhibition": "-7%"},
      {"molecule": "CC(=O)O[C@H]1C(=O)[C@@]2(C)C([C@H](OC(=O)c3ccccc3)[C@]3(O)C[C@H](OC(=O)[C@H](O)[C@@H](NC(=O)c4ccccc4)c4ccccc4)C(C)=C1C3(C)C)[C@]1(OC(C)=O)CO[C@@H]1C[C@@H]2O", "note": "(some centres undefined)", "activity, negative = inhibition": "-2.51%"},
      {"molecule": "CN(C)CCCC1(c2ccc(F)cc2)OCc2cc(C#N)ccc21", "note": "(centres undefined)", "activity, negative = inhibition": "1.79%"},
      {"molecule": "CN(c1nccc(=O)[nH]1)C1CCN(c2nc3ccccc3n2Cc2ccc(F)cc2)CC1", "activity, negative = inhibition": "4.55%"},
      {"molecule": "Cc1ccc(Nc2nccc(N(C)c3ccc4c(C)n(C)nc4c3)n2)cc1S(N)(=O)=O", "activity, negative = inhibition": "1.2%"},
      {"molecule": "CC(=O)NC[C@H]1CN(c2ccc(N3CCOCC3)c(F)c2)C(=O)O1", "activity, negative = inhibition": "0%"},
      {"molecule": "CN(C)C(=O)[C@H](O)[C@H](Cc1ccccc1)NC(=O)c1cc2cc(Cl)ccc2[nH]1", "activity, negative = inhibition": "-0.0495%"},
      {"molecule": "COc1c(O)cc2c(c1O)[C@@H]1O[C@H](CO)[C@@H](O)[C@H](O)[C@H]1OC2=O", "activity, negative = inhibition": "-1.55%"},
      {"molecule": "COc1ccc(C2(C#N)CCC(C(=O)O)CC2)cc1OC1CCCC1", "note": "(centres undefined)", "activity, negative = inhibition": "-13.7%"},
      {"molecule": "COc1ccccc1N1CCN(CCN(C(=O)C2CCCCC2)c2ccccn2)CC1", "activity, negative = inhibition": "0.561%"},
      {"molecule": "Cc1nc(Nc2ncc(C(=O)Nc3c(C)cccc3Cl)s2)cc(N2CCN(CCO)CC2)n1", "activity, negative = inhibition": "-14.4%"},
      {"molecule": "O=C(NOCC1CC1)c1ccc(F)c(F)c1Nc1ccc(I)cc1Cl", "activity, negative = inhibition": "-2.66%"},
      {"molecule": "c1cnc2cc3c(cc2n1)C1CNCC3C1", "activity, negative = inhibition": "-6.53%"},
      {"molecule": "Cc1nccn1CC1CCc2c(c3ccccc3n2C)C1=O", "note": "(centres undefined)", "activity, negative = inhibition": "-0.807%"},
      {"molecule": "CCN(CCO)CCCC(C)Nc1ccnc2cc(Cl)ccc12", "note": "(centres undefined)", "activity, negative = inhibition": "-2.86% [at 6.45 µM]"}
    ]}
  ]
}
